# In the supplement of paper PMC9950053:
# Where a name gives a salt, the structure may show the parent alone.
# System: Danio rerio larvae (5 dpf)
# Assay: startle (activity period 16 minus period 15, 20-s interval sound) minus DMSO control (percentage points); higher = stronger startle response than DMSO larvae
# Conditions: 10 µM; exposure time: 3 h pre-incubation + 3 h imaging
# Protocol: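 Wild-type 5 dpf zebrafish larvae (n=48 per drug, 96-well plates, 28.5 °C) were exposed to Tocris FDA-approved library compounds at 10 µM (0.1% DMSO) for 3 h before and 3 h during imaging. Images were taken every 6 s during visual (moving coloured lines) and acoustic stimuli, and larvae were tracked with the DeepLabCut-based Z-LaP Tracker. Each behavioural measure is the treated-group mean minus the DMSO vehicle control mean (n=844), in percentage points. This mapping covers compounds with 4-character plate codes.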
row,Structure (SMILES),startle
1,Cc1ccc(N(CC2=NCCN2)c2cccc(O)c2)cc1 [Phentolamine Mesylate],-2.8
2,Cc1ccsc1C(=CCCN1CCC[C@@H](C(=O)O)C1)c1sccc1C [Tiagabine hydrochloride],7.31
3,CN1CC(=O)N2[C@H](c3ccc4c(c3)OCO4)c3[nH]c4ccccc4c3C[C@@H]2C1=O [Tadalafil],8.43
4,CC1CNc2c(cccc2S(=O)(=O)N[C@@H](CCCNC(=N)N)C(=O)N2CC[C@@H](C)C[C@@H]2C(=O)O)C1 (stereo not given in full) [Argatroban],2.82
5,CCCCNc1cc(C(=O)O)cc(S(N)(=O)=O)c1Oc1ccccc1 [Bumetanide],3.28
6,Nc1cc(N2CCCCC2)nc(N)[n+]1[O-] [Minoxidil],-1.64
7,CCOc1cc(CC(=O)N[C@@H](CC(C)C)c2ccccc2N2CCCCC2)ccc1C(=O)O [Repaglinide],-4.11
8,COc1ccccc1OCCNCC(O)COc1cccc2[nH]c3ccccc3c12 (stereo not given) [Carvedilol],3.72
9,COc1ccc(Cl)cc1C(=O)NCCc1ccc(S(=O)(=O)NC(=O)NC2CCCCC2)cc1 [Glibenclamide],8.34
10,NC(=O)c1ncn([C@@H]2O[C@H](CO)[C@@H](O)[C@H]2O)n1 [Ribavirin],2.04
11,COc1cc2ncnc(Nc3ccc(F)c(Cl)c3)c2cc1OCCCN1CCOCC1 [Iressa],-1.42
12,CCCc1nc2c(C)cc(-c3nc4ccccc4n3C)cc2n1Cc1ccc(-c2ccccc2C(=O)O)cc1 [Telmisartan],2.86
13,Cc1cc(C2CCCCC2)n(O)c(=O)c1 [Ciclopirox],-8.19
14,Nc1nc(F)nc2c1ncn2[C@@H]1O[C@H](CO)[C@@H](O)[C@@H]1O [Fludarabine],4.52
15,C/C(O)=C(\C#N)C(=O)Nc1ccc(C(F)(F)F)cc1 [Teriflunomide],-2.62
16,CN1CC2c3ccccc3Oc3ccc(Cl)cc3C2C1 (stereo not given) [Asenapine maleate],-6.16
17,CCCCc1nc(Cl)c(CO)n1Cc1ccc(-c2ccccc2-c2nnn[nH]2)cc1 [Losartan potassium],-0.225
18,C[C@H](Cc1cc2c(c(C(N)=O)c1)N(CCCO)CC2)NCCOc1ccccc1OCC(F)(F)F [Silodosin],2.61
19,CC(C)CN(C[C@@H](O)[C@H](Cc1ccccc1)NC(=O)O[C@H]1CO[C@H]2OCC[C@H]21)S(=O)(=O)c1ccc(N)cc1 [Darunavir],-0.93
20,O=C1CCc2cc(OCCCCc3nnnn3C3CCCCC3)ccc2N1 [Cilostazol],1.37

row,Structure (SMILES),startle
1,Cc1nnc(C(C)C)n1C1C[C@H]2CC[C@@H](C1)N2CC[C@H](NC(=O)C1CCC(F)(F)CC1)c1ccccc1 (stereo in doubt) [Maraviroc],-4.84
2,C=CC(=O)N1CCC[C@@H](n2nc(-c3ccc(Oc4ccccc4)cc3)c3c(N)ncnc32)C1 [Ibrutinib],4.43
3,CC(C)(C)NC(=O)[C@@H]1C[C@@H]2CCCC[C@@H]2CN1C[C@@H](O)[C@H](Cc1ccccc1)NC(=O)[C@H](CC(N)=O)NC(=O)c1ccc2ccccc2n1 [Saquinavir mesylate],0.811
4,Nc1ccn([C@@H]2O[C@H](CO)[C@@H](O)C2(F)F)c(=O)n1 [Gemcitabine hydrochloride],2.17
5,CC(=O)NC[C@H]1CN(c2ccc(N3CCOCC3)c(F)c2)C(=O)O1 [Linezolid],2.73
6,CN/C(=N\CCSCc1nc[nH]c1C)NC#N [Cimetidine],5.75
7,NS(=O)(=O)c1cc(C(=O)O)c(NCc2ccco2)cc1Cl [Furosemide],-3.94
8,Cn1nnc2c(C(N)=O)ncn2c1=O [Temozolomide],2.78
9,CC(C)[C@H]1CC[C@H](C(=O)N[C@H](Cc2ccccc2)C(=O)O)CC1 [Nateglinide],3.17
10,CCN(Cc1ccncc1)C(=O)C(CO)c1ccccc1 (stereo not given) [Tropicamide],-6.79
11,NS(=O)(=O)Cc1noc2ccccc12 [Zonisamide],5.14
12,COc1cc2nc(N3CCN(C(=O)c4ccco4)CC3)nc(N)c2cc1OC [Prazosin hydrochloride],4.64
13,Nc1nc2c(ncn2COCCO)c(=O)[nH]1 [Acyclovir],-0.609
14,OCCN(CCO)c1nc(N2CCCCC2)c2nc(N(CCO)CCO)nc(N3CCCCC3)c2n1 [Dipyridamole],7.7
15,CCOC(=O)C1=C(COCCN)NC(C)=C(C(=O)OC)C1c1ccccc1Cl (stereo not given) [Amlodipine besylate],0.141
16,CC1=Nc2ccc(Cl)cc2S(=O)(=O)N1 [Diazoxide],-4.34
17,Cc1ccc(NC(=O)c2ccc(CN3CCN(C)CC3)cc2)cc1Nc1nccc(-c2cccnc2)n1 [Imatinib mesylate],5.71
18,COc1c(C)c2c(c(O)c1C/C=C(\C)CCC(=O)O)C(=O)OC2 [Mycophenolic acid],3.04
19,COC(c1ccccc1)(c1ccccc1)[C@H](Oc1nc(C)cc(C)n1)C(=O)O [Ambrisentan],6.56
20,COCCCOc1cc(C[C@@H](C[C@H](N)[C@@H](O)C[C@H](C(=O)NCC(C)(C)C(N)=O)C(C)C)C(C)C)ccc1OC [Aliskiren hemifumarate],0.496
